Results filed as inconclusive are left out. A call without a number means that no potency is given here. Active and inactive are the calls of the source. Unless noted, the call rests on the fitted dose curve; in most records, active means well fitted curve in the direction sought with a large enough effect in the repeat runs; inconclusive means weak or mixed curves; inactive means no such curve, though single readings can be large; an effect the other way counts as inactive or inconclusive.
Legend:
[1] = qHTS assay to identify small molecule agonists of the peroxisome proliferator-activated receptor delta (PPARd) signaling pathway - cell viability counter screen (AID 743211); further: nearly all actives have a fitted effect of over 55% in size
In short: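 Counter screen for cytotoxicity run in parallel with the PPARd reporter screen. Beta-lactamase reporter HEK293H cells exposed to compounds 17 h; ATP-based CellTiter-Glo luminescence quantified viability.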

[2] = qHTS assay to identify small molecule antagonists of the peroxisome proliferator-activated receptor delta (PPARd) signaling pathway - cell viability counter screen (AID 743213); further: nearly all actives have a fitted effect of over 50% in size
In short: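 Luminescence from CellTiter-Glo, added after the bla read and incubated 30 min at room temperature, gives viability of HEK293H PPARd-bla cells exposed to compounds for 17 h at 37 C with 300 nM L165041.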

[3] = qHTS assay to identify small molecule agonists of the farnesoid-X-receptor (FXR) signaling pathway - cell viability counter screen (AID 743218); further: nearly all actives have a fitted effect of over 45% in size
In short: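 Luminescence from CellTiter-Glo, read after 30 min at RT, reports viability of GeneBLAzer FXR-UAS-bla HEK 293T cells treated 16 h with compounds in the wells used for the beta-lactamase reporter.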

[4] = qHTS assay to identify small molecule agonists of the vitamin D receptor (VDR) signaling pathway - cell viability counter screen (AID 743224); further: series mostly up to about 63 µM; nearly all actives have a fitted effect of over 50% in size
In short: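 Cytotoxicity counter screen: VDR-bla cells, 16 h compound exposure at 37C, 5% CO2; CellTiter-Glo luminescence, 30 min RT, same wells as bla read.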

[5] = qHTS assay to identify small molecule antagonists of the vitamin D receptor (VDR) signaling pathway - cell viability counter screen (AID 743225); further: nearly all actives have a fitted effect of over 50% in size
In short: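 HEK293T VDR-bla; cpd + 1a,25-(OH)2D3 3 nM final, 16 h 37C/5% CO2; B/G FRET substrate 2 h RT; then CellTiter-Glo 30 min RT, luminescence.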

[6] = qHTS assay to identify small molecule agonists of the NFkB signaling pathway - cell viability counter screen (AID 1159515; calls by dose curve; further: series mostly up to about 61 µM; nearly all actives have a fitted effect of over 55% in size)
In short: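 ME-180 NFkB-bla cells, 2,000/well; overnight attach; compound 5 hr, 37 C/5% CO2; LiveBLAzer substrate 1.5 hr RT; then CellTiter-Glo in same wells, 30 min RT, luminescence read.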

[7] = qHTS assay to identify small molecule agonists of the endoplasmic reticulum stress response signaling pathway (AID 1159516; active means well fitted activation curve with a large enough effect in the signal ratio in the repeat runs, not every such curve was filed as active; the % refers to the signal ratio)
In short: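 HeLa ESRE-bla reporter line; cpd 5 h, 37 C/5% CO2; LiveBLAzer B/G FRET substrate 2 h RT; ex 405, em 460/530 nm.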

[8] = qHTS assay to identify small molecule agonists of the endoplasmic reticulum stress response signaling pathway - cell viability counter screen (AID 1159517; calls by dose curve;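 further: HeLa cells carrying an ER stress response element beta-lactamase reporter; series mostly up to about 61 µM; nearly all actives have a fitted effect of over 50% in size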)
In short: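 Cpd-treated ESRE-bla HeLa (5 hr, 37 C) → LiveBLAzer 2 hr RT → CellTiter-Glo 30 min RT → luminescence.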

[9] = qHTS assay to identify small molecule antagonists of the retinoid-related orphan receptor gamma (ROR-gamma) signaling pathway - cell viability counter screen (AID 1159520); further: nearly all actives have a fitted effect of over 50% in size
In short: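 Tet-on ROR gamma CHO cells (1,000/well) were plated 4 hr, given compounds in DMSO for 2 hr at 37 C, then induced with 1 uM final doxycycline for 16 hr. Viability was read as ATP by CellTiter-Glo luminescence after 30 min.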

[10] = qHTS assay to identify small molecule agonists of the AP-1 signaling pathway - cell viability counter screen (AID 1159525; calls by dose curve; further: nearly all actives have a fitted effect of over 55% in size)
In short: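 Each titration point was normalised to DMSO and tetra n-octyl ammonium bromide controls. The read was Cell Titer Glo luminescence after 30 min at RT, following 5 h compound exposure of ME-180 AP-1-bla cells at 37 °C.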

[11] = qHTS assay to identify small molecule agonists of the AP-1 signaling pathway (AID 1159526; calls by dose curve)
[12] = molecular target: Retinoic acid receptor RXR-alpha (Homo sapiens) (UniProt P19793); assay: qHTS assay to identify small molecule agonists of the RXR signaling pathway (AID 1159527; calls by dose curve; further: nearly all actives have a fitted effect of over 35% in size)
In short: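 Cells plated at 2,000/well, rested 5 hr at 37 C, pin-dosed with DMSO compound solutions, incubated 16 hr, then loaded with B/G FRET substrate for 2 hr at RT before dual-emission fluorescence reading.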

[13] = molecular target: Peroxisome proliferator-activated receptor delta (Homo sapiens) (UniProt Q03181); assay: qHTS assay to identify small molecule agonists of the peroxisome proliferator-activated receptor delta (PPARd) signaling pathway (AID 743212; calls by dose curve)
In short: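 Cells expressing a UAS-driven beta-lactamase reporter (PPARd-bla HEK293H) were given test compounds after a 5 h settle and kept at 37 C. Reporter activity was then measured as FRET fluorescence using LiveBLAzer B/G substrate.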

[14] = molecular target: Peroxisome proliferator-activated receptor delta (Homo sapiens) (UniProt Q03181); assay: qHTS assay to identify small molecule antagonists of the peroxisome proliferator-activated receptor delta (PPARd) signaling pathway (AID 743215; active means well fitted inhibition curve with a large enough effect in the signal ratio in the repeat runs, not every such curve was filed as active; the % refers to the signal ratio;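 further: cells stimulated with agonist L165041 at 300 nM final during compound exposure; series mostly up to about 62 µM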)
In short: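 HEK293H GeneBLAzer PPARd UAS-bla reporter cells; cpd + L165041 300 nM final, 17 h 37 C; LiveBLAzer B/G FRET substrate 2 h RT; fluorescence intensity read-out. Antagonist mode.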

[15] = qHTS assay to identify small molecule antagonists of the farnesoid-X-receptor (FXR) signaling pathway - cell viability counter screen (AID 743221; active means well fitted cell-killing curve with a large enough effect in the repeat runs, not every such curve was filed as active; further: nearly all actives have a fitted effect of over 50% in size)
In short: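 Multiplexed counter screen: viability of FXR-bla HEK 293T cells under agonist stimulation by chenodeoxycholic acid (50 uM, final) and test compound for 16 h at 37 C, measured by CellTiter-Glo luminescence in the reporter wells.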

[16] = molecular target: Vitamin D3 receptor (Homo sapiens) (UniProt P11473); assay: qHTS assay to identify small molecule agonists of the vitamin D receptor (VDR) signaling pathway (AID 743222; calls by dose curve)
In short: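 Beta-lactamase reporter readout (LiveBLAzer B/G FRET, 2 h RT) in VDR-bla cells after 16 h compound treatment at 37C, 5% CO2; cells pre-incubated 4 h before pin transfer of DMSO solutions.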

[17] = molecular target: Vitamin D3 receptor (Homo sapiens) (UniProt P11473); assay: qHTS assay to identify small molecule antagonists of the vitamin D receptor (VDR) signaling pathway (AID 743223; active means well fitted inhibition curve with a large enough effect in the signal ratio in the repeat runs, not every such curve was filed as active; the % refers to the signal ratio)
In short: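 Cells carrying a VDR-driven beta-lactamase reporter (VDR-bla) were co-treated with compound and 3 nM final 1alpha,25-dihydroxyvitamin D3 for 16 h at 37C; reporter activity was measured as FRET substrate fluorescence after 2 h at room temperature.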

[18] = molecular target: Nuclear receptor ROR-gamma (Homo sapiens) (UniProt P51449); assay: qHTS assay to identify small molecule antagonists of the retinoid-related orphan receptor gamma (ROR-gamma) signaling pathway (AID 1159521; further: nearly all actives have a fitted effect of over 50% in size; further: potency means the concentration at half of the fitted maximal effect)
In short: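 Cells were plated, rested 4 h at 37 C, exposed to compounds for 2 h, then given 1 uM final doxycycline hyclate to induce RORγ expression. After 16 h, ONE-Glo luminescence from the ROR response element reporter was measured.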

[19] = molecular target: Bile acid receptor (Homo sapiens) (UniProt Q96RI1); assay: qHTS assay to identify small molecule antagonists of the farnesoid-X-receptor (FXR) signaling pathway (AID 743217; active means well fitted inhibition curve with a large enough effect in the signal ratio in the repeat runs, not every such curve was filed as active; the % refers to the signal ratio)
In short: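 Read-out: beta-lactamase FRET fluorescence (LiveBLAzer B/G substrate, 2 h, room temperature) in GeneBLAzer FXR-UAS-bla HEK 293T cells. Compounds were co-dosed with 50 uM chenodeoxycholic acid (final) and incubated 16 h at 37 °C.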

[20] = molecular target: Bile acid receptor (Homo sapiens) (UniProt Q96RI1); assay: qHTS assay to identify small molecule agonists of the farnesoid-X-receptor (FXR) signaling pathway (AID 743220; active means well fitted activation curve with a large enough effect in the signal ratio in the repeat runs, not every such curve was filed as active; the % refers to the signal ratio)
In short: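 FXR-UAS-bla HEK 293T cells carrying a UAS-driven beta-lactamase reporter were plated for 5 h at 37C/5% CO2, then exposed to DMSO-dissolved Tox21 10K compounds for 16 h at 37C. A LiveBLAzer B/G FRET substrate was loaded for 2 h at room temperature before fluorescence reading.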

Sequence of Retinoic acid receptor RXR-alpha (Homo sapiens) (P19793 whole entry, looked up): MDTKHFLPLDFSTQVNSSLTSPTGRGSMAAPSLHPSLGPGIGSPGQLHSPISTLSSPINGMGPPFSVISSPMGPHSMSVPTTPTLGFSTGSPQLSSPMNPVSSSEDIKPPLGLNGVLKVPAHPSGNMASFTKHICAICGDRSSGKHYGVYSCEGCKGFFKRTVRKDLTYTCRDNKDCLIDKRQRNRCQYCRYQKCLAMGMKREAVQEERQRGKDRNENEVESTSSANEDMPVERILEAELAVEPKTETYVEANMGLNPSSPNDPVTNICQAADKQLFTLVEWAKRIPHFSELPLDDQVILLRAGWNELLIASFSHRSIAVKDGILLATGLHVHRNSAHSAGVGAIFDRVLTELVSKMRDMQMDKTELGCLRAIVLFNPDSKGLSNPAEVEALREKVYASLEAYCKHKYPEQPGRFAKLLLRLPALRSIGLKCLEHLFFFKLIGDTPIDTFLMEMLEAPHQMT
Sequence of Bile acid receptor (Homo sapiens) (Q96RI1 whole entry, looked up): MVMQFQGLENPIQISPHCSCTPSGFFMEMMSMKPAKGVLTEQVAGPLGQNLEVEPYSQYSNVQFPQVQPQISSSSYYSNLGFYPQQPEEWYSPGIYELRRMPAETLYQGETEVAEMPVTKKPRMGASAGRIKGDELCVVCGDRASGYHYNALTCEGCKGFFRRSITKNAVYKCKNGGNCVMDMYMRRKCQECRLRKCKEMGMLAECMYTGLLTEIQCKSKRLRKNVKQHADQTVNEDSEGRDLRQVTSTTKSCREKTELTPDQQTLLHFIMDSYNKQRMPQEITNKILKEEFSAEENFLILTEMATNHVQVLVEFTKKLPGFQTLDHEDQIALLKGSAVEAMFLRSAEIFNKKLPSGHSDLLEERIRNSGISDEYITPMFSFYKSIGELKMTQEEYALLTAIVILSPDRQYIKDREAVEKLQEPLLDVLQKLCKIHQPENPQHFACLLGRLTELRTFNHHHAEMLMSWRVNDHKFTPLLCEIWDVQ
Sequence of Vitamin D3 receptor (Homo sapiens) (P11473 whole entry, looked up): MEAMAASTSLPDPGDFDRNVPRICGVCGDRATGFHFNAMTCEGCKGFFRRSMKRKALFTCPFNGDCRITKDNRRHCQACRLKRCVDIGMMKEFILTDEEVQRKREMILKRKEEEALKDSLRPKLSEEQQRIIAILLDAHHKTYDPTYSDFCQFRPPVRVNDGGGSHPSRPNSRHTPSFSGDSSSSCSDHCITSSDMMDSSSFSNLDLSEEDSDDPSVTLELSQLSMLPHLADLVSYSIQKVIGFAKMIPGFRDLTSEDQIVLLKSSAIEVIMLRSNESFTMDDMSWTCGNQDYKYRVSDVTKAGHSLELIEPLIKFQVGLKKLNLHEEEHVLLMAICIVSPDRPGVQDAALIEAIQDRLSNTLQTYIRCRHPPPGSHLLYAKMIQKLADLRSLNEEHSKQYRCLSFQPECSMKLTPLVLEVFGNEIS
Sequence of Peroxisome proliferator-activated receptor delta (Homo sapiens) (Q03181 whole entry, looked up): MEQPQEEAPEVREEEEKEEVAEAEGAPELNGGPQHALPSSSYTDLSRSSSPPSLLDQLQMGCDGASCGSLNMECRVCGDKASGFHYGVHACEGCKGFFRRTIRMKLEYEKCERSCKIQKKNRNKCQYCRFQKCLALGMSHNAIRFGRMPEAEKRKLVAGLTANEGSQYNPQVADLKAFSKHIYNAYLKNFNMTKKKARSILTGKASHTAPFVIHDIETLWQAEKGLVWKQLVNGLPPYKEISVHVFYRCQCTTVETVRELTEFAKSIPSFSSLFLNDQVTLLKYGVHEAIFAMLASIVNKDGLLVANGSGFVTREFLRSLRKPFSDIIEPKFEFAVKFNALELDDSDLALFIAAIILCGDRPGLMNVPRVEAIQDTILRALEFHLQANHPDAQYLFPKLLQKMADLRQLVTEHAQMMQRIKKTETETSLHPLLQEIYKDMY

| Compound | Potency [1] | Potency [2] | Potency [3] | Potency [4] | Potency [5] | Potency [6] | Potency [7] | Potency [8] | Potency [9] | Potency [10] | Potency [11] | Potency [12] | Potency [13] | Potency [14] | Potency [15] | Potency [16] | Potency [17] | Potency [18] | Potency [19] | Potency [20] |
| --- | --- | --- | --- | --- | --- | --- | --- | --- | --- | --- | --- | --- | --- | --- | --- | --- | --- | --- | --- | --- |
| CCn1cc[n+](C)c1 (tested in a mixture with another compound) | inactive | inactive | inactive | inactive | inactive | inactive | inactive | inactive | inactive | inactive | inactive | inactive | – | – | – | – | – | – | – | – |
| C#CCO | inactive | inactive | inactive | inactive | inactive | inactive | inactive | inactive | inactive | inactive | inactive | inactive | inactive | inactive | inactive | inactive | inactive | – | – | – |
| C1=CCC=C1 | – | inactive | inactive | inactive | – | inactive | inactive | inactive | inactive | inactive | – | – | – | – | inactive | inactive | – | inactive | – | – |
| CC(C)C(Br)C(=O)NC(N)=O (stereo not drawn) | inactive | inactive | inactive | inactive | – | inactive | inactive | inactive | inactive | – | inactive | – | – | inactive | inactive | inactive | inactive | inactive | inactive | inactive |
| [C-]1=CC=CC1.[Cl][Zr+2][Cl].c1cc[cH-]c1 | inactive | inactive | inactive | inactive | inactive | inactive | inactive | inactive | inactive | inactive | inactive | – | – | – | inactive | inactive | – | inactive | – | – |
| OCC(Br)CBr (stereo not drawn) | inactive | inactive | inactive | inactive | – | inactive | inactive | inactive | inactive | inactive | inactive | inactive | – | inactive | – | inactive | inactive | – | inactive | inactive |
| c1cc[n+]2c(c1)-c1cccc[n+]1CC2 | inactive | inactive | inactive | inactive | inactive | inactive | inactive | inactive | inactive | inactive | inactive | inactive | inactive | inactive | inactive | inactive | – | – | – | – |
| CC(=O)[O-].CC(=O)[O-].O.O.[Zn+2] | inactive | inactive | inactive | – | inactive | inactive | inactive | inactive | inactive | inactive | inactive | inactive | – | – | inactive | – | – | – | – | – |
| CCCCn1cc[n+](C)c1.[Cl][Fe-]([Cl])([Cl])[Cl] | inactive | inactive | inactive | inactive | inactive | inactive | inactive | inactive | inactive | inactive | inactive | inactive | – | – | inactive | – | – | – | – | – |
| CC(C)NCC(O)c1ccccc1Cl (stereo not drawn) | inactive | inactive | inactive | inactive | – | inactive | inactive | inactive | inactive | inactive | inactive | inactive | – | inactive | inactive | – | – | – | – | – |
| O=NN(CCO)CCO | inactive | inactive | inactive | inactive | inactive | inactive | inactive | inactive | inactive | inactive | inactive | inactive | – | – | inactive | inactive | inactive | – | inactive | inactive |
| C[N+]1(C)[C@@H]2CC[C@H]1CC(OC(=O)C(CO)c1ccccc1)C2 (stereo partly drawn) | inactive | inactive | inactive | inactive | inactive | inactive | inactive | inactive | inactive | inactive | inactive | inactive | inactive | inactive | inactive | – | – | – | – | – |
| C=Cc1cccc(CCl)c1 | inactive | inactive | inactive | inactive | inactive | inactive | inactive | inactive | inactive | inactive | inactive | – | – | – | inactive | – | – | inactive | inactive | inactive |
| CCN(CC)Cc1nccn1-c1ccc([N+](=O)[O-])cc1C(=O)c1ccccc1Cl | – | inactive | inactive | – | inactive | inactive | inactive | inactive | inactive | inactive | inactive | – | – | inactive | inactive | inactive | inactive | inactive | – | – |
| CC#C[C@]1(O)CC[C@H]2[C@@H]3C[C@H](C)C4=CC(=O)CC[C@]4(C)[C@H]3CC[C@@]21C | inactive | inactive | inactive | – | inactive | inactive | inactive | inactive | inactive | inactive | – | – | – | – | inactive | – | – | 26.6 µM (active) | – | – |
| N#Cc1ccc(N(CC(N)=O)CC(F)(F)F)cc1C(F)(F)F | inactive | inactive | inactive | inactive | inactive | inactive | inactive | inactive | inactive | inactive | inactive | inactive | – | inactive | inactive | inactive | inactive | – | inactive | inactive |
| CCNS(=O)(=O)C(F)(F)C(F)(F)C(F)(F)C(F)(F)C(F)(F)C(F)(F)C(F)(F)C(F)(F)F | inactive | inactive | inactive | inactive | – | inactive | inactive | inactive | inactive | inactive | – | – | – | inactive | inactive | inactive | inactive | inactive | inactive | inactive |
| O=[N+]([O-])c1ccccc1-c1ccccc1 | inactive | inactive | inactive | inactive | inactive | inactive | inactive | inactive | inactive | inactive | – | inactive | – | – | – | – | – | inactive | – | – |

From PubChem BioAssay (Tox21)
